Where “and” joins values, the source holds several entries; their conditions need not be identical. Equal values may be shown once. Records with an inconclusive call do not appear. The source holds several records for some structures; these can differ, active in one and inactive in another. Calls of active or inactive are those of the source. How the source made its calls: active means hit-call score of the fitted dose curve at least 0.9, where 1 is the maximum; inconclusive means response in the unintended direction; inactive means score below 0.9.
test system: not listed separately; test: NVS_IC_rCaBTZCHL: NovaScreen (NVS) Ion Channel Assay for Calcium Channel, Type L, Benzothiazepine Site (CaBTZCHL) (AID 2283337)
Method in brief: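 Radioligand binding to the benzothiazepine site of L-type Ca channels in rat cortical membranes (cell-free), 1.5 h after dosing; filter-based scintillation counting. Loss of signal relative to DMSO baseline; primary single-concentration screen at 25 uM, actives then run in concentration series.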

SMILES | AC50 | outcome
CC(=O)NC1(c2cccc(F)c2)CCN(CC[C@@]2(c3ccc(Cl)c(Cl)c3)CN(c3ccccc3)C(=O)CO2)CC1 | 0.835 µM (active) | –
CCN(CC)CCNc1ccc(CNC=O)c2sc3ccc(OC)cc3c(=O)c12 | 19.2 µM (active) | –
CCCCCCCC(=O)O | – | inactive
CCCOc1sc(C(=O)N2CCC(c3cc(CN)ccc3F)CC2)c(C)c1Br | 3.64 µM (active) | –
CCC(=C(c1ccc(O)cc1)c1ccc(OCCN(C)C)cc1)c1ccccc1 | 0.589 µM (active) | –

target: bovine Gamma-Aminobutyric Acid Type A Receptor Agonist (GABAR Agonist), GABRA1 (gene 780973) (UniProt P08219); test: NVS_LGIC_bGABAR_Agonist: NovaScreen (NVS) Ligand-Gated Ion Channel Assay for bovine Gamma-Aminobutyric Acid Type A Receptor Agonist (GABAR Agonist) (AID 2283338)
Sequence (P08219 whole entry, looked up): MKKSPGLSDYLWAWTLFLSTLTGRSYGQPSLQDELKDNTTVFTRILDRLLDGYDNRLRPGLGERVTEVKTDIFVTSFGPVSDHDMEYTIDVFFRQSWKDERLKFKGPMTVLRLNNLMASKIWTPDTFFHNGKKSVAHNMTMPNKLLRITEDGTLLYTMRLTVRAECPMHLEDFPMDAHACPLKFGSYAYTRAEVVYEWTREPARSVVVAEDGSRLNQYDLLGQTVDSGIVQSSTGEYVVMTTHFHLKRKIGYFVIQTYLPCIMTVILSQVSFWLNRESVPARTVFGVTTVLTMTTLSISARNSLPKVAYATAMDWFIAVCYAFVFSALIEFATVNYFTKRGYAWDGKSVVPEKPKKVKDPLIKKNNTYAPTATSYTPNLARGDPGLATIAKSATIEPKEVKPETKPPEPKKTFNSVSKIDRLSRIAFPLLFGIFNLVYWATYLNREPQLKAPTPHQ
Description: NVS_LGIC_bGABAR_Agonist is a biochemical, single-readout assay that uses extracted gene-proteins from Bovine cerebellar membranes in a tissue-based cell-free assay. Measurements were taken 1 hour after chemical dosing in a 48-well plate.NVS_LGIC_bGABAR_Agonist is one of one assay component(s) measured or calculated from the NVS_LGIC_bGABAR_Agonist assay. It is designed to make measurements of radioligand binding, a form of binding reporter, as detected with scintillation counting signals by Filter-based radiodetection technology.Data from the assay component NVS_LGIC_bGABAR_Agonist was analyzed into 1 assay endpoint. This assay endpoint, NVS_LGIC_bGABAR_Agonist, was analyzed in the positive analysis fitting direction relative to DMSO as the negative control and baseline of activity. Using a type of binding reporter, gain-of-signal activity can be used to understand changes in the binding as they relate to the gene GABRA1. Furthermore, this assay endpoint can be referred to as a primary readout, because the performed assay has only produced 1 assay endpoint. To generalize the intended target to other relatable targets, this assay endpoint is annotated to the ion channel intended target family, where the subfamily is ligand-gated ion channel.
Binding assays used specific radioligands (tritiated, iodinated) with non-radioactive competitive displacement ligands in agonist or antagonist protocols (as indicated) and various reference compounds and inhibitors to titrate specific binding to receptors and transporters. Most enzyme assays (CYPs, kinases, phosphatases, proteases, HDACs) used recombinant protein and specific substrates (fluorescence mostly, some colorimetric and radioactive) and inhibitors, followed by a biochemical separation of substrate and product. All assays for the biochemical HTS were initially run in duplicate at a single concentration (10 uM for CYP450 assays and 25 uM for all others). […] Each assay was run with positive and negative controls, and concurrent controls on every plate. […]

SMILES | outcome
O=C(OCCOCCOC(=O)c1ccccc1)c1ccccc1 | inactive
OCCC(F)(F)C(F)(F)C(F)(F)C(F)(F)C(F)(F)C(F)(F)C(F)(F)C(F)(F)F | inactive
CCCCCCCCCCCCCCCS(=O)(=O)Oc1ccccc1 | inactive

test system: guinea pig Histamine Receptor (H2), gene 100729734; test: NVS_GPCR_gH2: NovaScreen (NVS) G Protein-Coupled Receptor Assay for guinea pig Histamine Receptor (H2) (AID 2283342)
Method in brief: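 Radioligand displacement on guinea pig striatal membranes, 1 h after dosing, filter-based scintillation counting; loss of signal versus DMSO. Single-point screen at 25 uM in duplicate, then concentration-response up to 50 uM.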

SMILES | AC50 | outcome
CC(=O)NC1(c2cccc(F)c2)CCN(CC[C@@]2(c3ccc(Cl)c(Cl)c3)CN(c3ccccc3)C(=O)CO2)CC1 | 8.91 µM (active) | –
C[C@@H]1C[C@H]2[C@@H]3CCC4=CC(=O)C=C[C@]4(C)[C@@]3(F)[C@@H](O)C[C@]2(C)[C@@]1(O)C(=O)COP(=O)(O)O | – | inactive
CCN(CC)CCNc1ccc(CNC=O)c2sc3ccc(OC)cc3c(=O)c12 | 11.3 µM (active) | –
NC(=O)N(O)[C@@H]1C=C[C@H](Oc2cccc(Oc3ccc(F)cc3)c2)C1 | – | inactive
CCCOc1sc(C(=O)N2CCC(c3cc(CN)ccc3F)CC2)c(C)c1Br | 7.46 µM (active) | –
CCC(=C(c1ccc(O)cc1)c1ccc(OCCN(C)C)cc1)c1ccccc1 | 1.33 µM (active) | –
CC#C[C@]1(O)CC[C@H]2[C@@H]3CCC4=CC(=O)CCC4=C3[C@@H](c3ccc(N(C)C)cc3)C[C@@]21C | – | inactive

test system: NCBI gene 100848466; test: NVS_NR_bPR: NovaScreen (NVS) Nuclear Receptor Binding Assay for bovine Progextron Receptor (PR) (AID 2283343);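 further: actives lower bound radioligand signal below DMSO meaning displacement of the label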
Method in brief: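 Bovine uterine membrane preparation, cell-free; radioligand competitive displacement measured by scintillation counting 18 hours after dosing. Loss of signal versus DMSO baseline indicates binding; primary HTS single concentration 25 uM in duplicate, actives followed in concentration series.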

SMILES | AC50
Oc1cc2ccccc2c2ccccc12 | 18 µM (active)
C[C@@H]1C[C@H]2[C@@H]3CCC4=CC(=O)C=C[C@]4(C)[C@@]3(F)[C@@H](O)C[C@]2(C)[C@@]1(O)C(=O)COP(=O)(O)O | 10.5 µM (active)
CCCCCCCCCCCCc1ccccc1S(=O)(=O)O | 17.1 µM (active)
C#C[C@]1(O)CC[C@H]2[C@@H]3CCC4=CC(=O)CC[C@@H]4[C@H]3CC[C@@]21C | 0.0183 µM (active)
CC#C[C@]1(O)CC[C@H]2[C@@H]3CCC4=CC(=O)CCC4=C3[C@@H](c3ccc(N(C)C)cc3)C[C@@]21C | 0.00874 µM (active)

target: human Constitutive Androstane Receptor (CAR), NR1I3 (gene 9970) (UniProt Q14994); test: NVS_NR_hCAR_Antagonist: NovaScreen (NVS) Nuclear Receptor Binding Assay for human Constitutive Androstane Receptor Antagonism (CAR) (AID 2283344)
Sequence (Q14994 whole entry, looked up): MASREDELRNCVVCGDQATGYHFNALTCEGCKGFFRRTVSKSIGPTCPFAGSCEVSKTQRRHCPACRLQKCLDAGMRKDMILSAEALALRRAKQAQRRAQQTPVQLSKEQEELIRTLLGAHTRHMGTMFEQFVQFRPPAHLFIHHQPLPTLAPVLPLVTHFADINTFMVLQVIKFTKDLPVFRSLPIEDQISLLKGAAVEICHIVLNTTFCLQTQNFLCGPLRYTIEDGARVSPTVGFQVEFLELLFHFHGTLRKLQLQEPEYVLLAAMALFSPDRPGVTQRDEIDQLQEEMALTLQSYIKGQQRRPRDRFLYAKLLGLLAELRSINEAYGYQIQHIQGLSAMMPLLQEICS
Method in brief: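 Cell-free TR-FRET binding read 1 h after dosing, antagonist mode; loss of signal versus DMSO baseline. Primary screen in duplicate at a single 25 uM; actives retested in concentration series.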

SMILES | AC50 | outcome
O=C(O)c1ccccc1C(c1ccc(O)cc1)c1ccc(O)cc1 | 0.427 µM (active) | –
O=C(OCCOCCOC(=O)c1ccccc1)c1ccccc1 | – | inactive
CC[C@H](c1ccc(O)cc1)[C@@H](CC)c1ccc(O)cc1 | 0.00229 µM (active) | –
CCCCCCCCCCCCc1ccccc1S(=O)(=O)O | 10.9 µM (active) | –
CCCCCCCC(=O)O | – | inactive
COCC(C)OCC(C)O (stereo not given) | – | inactive
CCC(=C(c1ccc(O)cc1)c1ccc(OCCN(C)C)cc1)c1ccccc1 | 18.2 µM (active) | –

target: bovine Estrogen Receptor (ER), ESR1 (gene 407238) (UniProt P49884); test: NVS_NR_bER: NovaScreen (NVS) Nuclear Receptor Binding Assay for bovine Estrogen Receptor (ER) (AID 2283345);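 further: actives lower the bound radioligand count which means they displace the ER ligand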
Sequence (P49884 whole entry, looked up): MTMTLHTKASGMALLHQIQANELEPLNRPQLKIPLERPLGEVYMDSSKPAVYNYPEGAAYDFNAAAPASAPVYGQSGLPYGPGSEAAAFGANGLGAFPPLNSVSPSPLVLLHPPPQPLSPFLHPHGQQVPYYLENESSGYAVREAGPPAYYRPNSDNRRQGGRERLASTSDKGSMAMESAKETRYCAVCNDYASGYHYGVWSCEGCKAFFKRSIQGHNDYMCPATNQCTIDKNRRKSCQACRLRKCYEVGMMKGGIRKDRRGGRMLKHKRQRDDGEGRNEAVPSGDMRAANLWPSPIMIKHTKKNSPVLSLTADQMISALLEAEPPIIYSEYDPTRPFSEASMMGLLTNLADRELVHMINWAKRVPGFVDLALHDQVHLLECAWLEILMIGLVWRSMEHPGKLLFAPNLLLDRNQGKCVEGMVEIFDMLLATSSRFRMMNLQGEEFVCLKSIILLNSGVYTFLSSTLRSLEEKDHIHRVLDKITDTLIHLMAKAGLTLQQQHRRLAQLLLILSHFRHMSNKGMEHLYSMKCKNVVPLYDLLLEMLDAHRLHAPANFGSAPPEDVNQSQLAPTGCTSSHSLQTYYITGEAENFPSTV
Method in brief: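 Cell-free radioligand binding with bovine uterine membrane extracts, read 18 hours after dosing by scintillation counting. Loss of signal versus DMSO baseline indicates displacement. Primary screen run in duplicate at 25 uM, actives followed in concentration series.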

SMILES | outcome | AC50
CC1=C(/C=C/C(C)=C/C=C/C(C)=C/C(=O)O)C(C)(C)CCC1 | inactive | –
OC1CCC(C2CCCCC2)CC1 (stereo not given) | inactive | –
Oc1cc2ccccc2c2ccccc12 | inactive | –
c1ccc2cc3c(ccc4ccccc43)cc2c1 | inactive | –
C[C@@H]1C[C@H]2[C@@H]3CCC4=CC(=O)C=C[C@]4(C)[C@@]3(F)[C@@H](O)C[C@]2(C)[C@@]1(O)C(=O)COP(=O)(O)O | inactive | –
OCCC(F)(F)C(F)(F)C(F)(F)C(F)(F)C(F)(F)C(F)(F)C(F)(F)C(F)(F)F | inactive | –
CCCCCCCCCCCCc1ccccc1S(=O)(=O)O | – | 39.1 µM (active)
CCN(CC)CCNc1ccc(CNC=O)c2sc3ccc(OC)cc3c(=O)c12 | inactive | –
NC(=O)N1C(=O)C(C(=O)c2cc(Cl)cs2)c2cc(F)c(Cl)cc21 (stereo not given) | – | 25 µM (active)
CCCOC(=O)c1ccc(O)cc1 | inactive | –
ClC1=C(Cl)C(Cl)(Cl)C(Cl)=C1Cl | inactive | –
Cc1oc(-c2ccccc2)nc1CCOc1ccc(C[C@H](Nc2ccccc2C(=O)c2ccccc2)C(=O)O)cc1 | inactive | –
O=C(O)Cc1cc(I)c(Oc2cc(I)c(O)c(I)c2)c(I)c1 | inactive | –
C#C[C@]1(O)CC[C@H]2[C@@H]3CCC4=CC(=O)CC[C@@H]4[C@H]3CC[C@@]21C | inactive | –
CC#C[C@]1(O)CC[C@H]2[C@@H]3CCC4=CC(=O)CCC4=C3[C@@H](c3ccc(N(C)C)cc3)C[C@@]21C | inactive | 10 µM (active) and 16.2 µM (active) and 8.77 µM (active)

target: chimpanzee Androgen Receptor (AR), AR (gene 747460) (UniProt O97775); test: NVS_NR_cAR: NovaScreen (NVS) Nuclear Receptor Binding Assay for chimpanzee Androgen Receptor (AR) (AID 2283346);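 further: radioligand displacement from AR measured by scintillation counting in a cell-free assay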
Sequence (O97775 whole entry, looked up): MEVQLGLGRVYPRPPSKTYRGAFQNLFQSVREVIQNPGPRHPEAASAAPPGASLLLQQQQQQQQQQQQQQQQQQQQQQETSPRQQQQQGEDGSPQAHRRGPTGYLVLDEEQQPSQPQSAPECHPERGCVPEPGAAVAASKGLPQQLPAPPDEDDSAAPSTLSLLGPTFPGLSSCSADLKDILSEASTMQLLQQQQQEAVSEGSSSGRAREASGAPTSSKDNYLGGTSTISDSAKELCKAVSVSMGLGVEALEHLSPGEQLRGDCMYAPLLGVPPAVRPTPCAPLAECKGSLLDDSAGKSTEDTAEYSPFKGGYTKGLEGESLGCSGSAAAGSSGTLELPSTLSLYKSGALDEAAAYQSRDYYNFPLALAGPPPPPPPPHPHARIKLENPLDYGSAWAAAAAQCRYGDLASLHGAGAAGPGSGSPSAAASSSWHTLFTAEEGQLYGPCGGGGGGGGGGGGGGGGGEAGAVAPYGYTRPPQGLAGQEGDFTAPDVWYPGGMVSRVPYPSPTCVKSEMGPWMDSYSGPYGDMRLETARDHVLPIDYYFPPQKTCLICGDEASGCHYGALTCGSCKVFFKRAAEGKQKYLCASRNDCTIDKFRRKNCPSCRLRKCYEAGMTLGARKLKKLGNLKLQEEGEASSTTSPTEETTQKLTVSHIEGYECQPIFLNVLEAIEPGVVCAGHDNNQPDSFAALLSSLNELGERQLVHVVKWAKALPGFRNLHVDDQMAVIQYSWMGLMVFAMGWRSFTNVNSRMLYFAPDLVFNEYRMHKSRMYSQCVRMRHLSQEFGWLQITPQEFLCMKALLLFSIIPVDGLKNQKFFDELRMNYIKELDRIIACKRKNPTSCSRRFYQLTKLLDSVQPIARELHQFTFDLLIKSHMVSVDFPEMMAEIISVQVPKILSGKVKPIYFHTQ
Method in brief: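 Cell-free radioligand displacement using receptor protein extracted from Sf9/Sf21 cells; bound radioligand measured by scintillation counting 72 hours after chemical dosing. Loss of signal versus DMSO baseline indicates binding; primary screen single-concentration in duplicate at 25 uM, actives followed in concentration series.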

SMILES | outcome | AC50
O=C(O)c1ccccc1C(c1ccc(O)cc1)c1ccc(O)cc1 | inactive | –
OC1CCC(C2CCCCC2)CC1 (stereo not given) | inactive | 22.4 µM (active)
Oc1cc2ccccc2c2ccccc12 | – | 10.1 µM (active)
C[C@@H]1C[C@H]2[C@@H]3CCC4=CC(=O)C=C[C@]4(C)[C@@]3(F)[C@@H](O)C[C@]2(C)[C@@]1(O)C(=O)COP(=O)(O)O | – | 0.0307 µM (active)
CC[C@H](c1ccc(O)cc1)[C@@H](CC)c1ccc(O)cc1 | inactive | –
CCN(CC)CCNc1ccc(CNC=O)c2sc3ccc(OC)cc3c(=O)c12 | inactive | –
CCCOC(=O)c1ccc(O)cc1 | inactive | –
Cc1oc(-c2ccccc2)nc1CCOc1ccc(C[C@H](Nc2ccccc2C(=O)c2ccccc2)C(=O)O)cc1 | inactive | –
C#C[C@]1(O)CC[C@H]2[C@@H]3CCC4=CC(=O)CC[C@@H]4[C@H]3CC[C@@]21C | – | 5.99 nM (active) and 4.99 nM (active)
CCC(=C(c1ccc(O)cc1)c1ccc(OCCN(C)C)cc1)c1ccccc1 | – | 6.21 µM (active) and 12.9 µM (active)
CC#C[C@]1(O)CC[C@H]2[C@@H]3CCC4=CC(=O)CCC4=C3[C@@H](c3ccc(N(C)C)cc3)C[C@@]21C | – | 16.7 nM (active) and 46.7 nM (active)
